Test [1] in a line: compounds binding Alexa647 anti-His antibody – biochemical, small-molecule microarray, 635 nm fluorescence, artefact control for SMM control protein annotation, primary screen (AID 1128).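 Note: score merges feature fluorescence with signal-to-noise for each printed compound spot.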 To be noted: higher = more signal.
Test [2] has as its system Human papillomavirus type 1a E7 protein (residues 1-88). As to the kind of experiment: HPV1a E7 small-molecule binders, primary screen, biochemical, small-molecule microarray, residues 1-88, 635 nm (AID 1129). To be noted: small-molecule microarray binding, fluorescence 635 nm; higher = more signal.
Test [3] concerns the target Focal adhesion kinase 1 (Homo sapiens) (UniProt Q05397). As to the kind of experiment: PTK2 protein binding on printed compound slides – biochemical, small-molecule microarray, 635/667 nm fluorescence, BSA, DTT, primary screen (AID 1130).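 Note: composite of spot emission at 667 nm and signal to noise over triplicate slides.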 The settings on record: 635 nm fluorescence, higher = more signal.
The test system of test [4] is Fibrinogen (Alexa647-labelled). The test can be described thus: Alexa647-fibrinogen binding to printed small molecules – biochemical, small-molecule microarray, 635/667 nm fluorescence, artefact control for SMM control-protein annotation, profiling panel (AID 1131).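 Note: z-score merges 667 nm fluorescence with per-spot signal-to-noise over triplicate slides.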 To be noted: fibrinogen-A647 binding fluorescence, higher = more signal.
Test [5] has as its target Follistatin (Homo sapiens) (UniProt P19883). As to the kind of experiment: FST protein binding to printed compounds – biochemical, small-molecule microarray, 635/667 nm fluorescence, primary screen (AID 1132). To be noted: 635 nm fluorescence, higher = more signal.
The target of test [6] is Fibroblast growth factor 2 (Homo sapiens) (UniProt P09038). The test can be described thus: basic fibroblast growth factor binding to printed compounds – biochemical, small-molecule microarray, 635/667 nm fluorescence, primary screen (AID 1133). The settings on record: FGF2, fluorescence 635/667, higher = more signal.
Test [7] can be described thus: JC-1 mitochondrial potential readout, lung cancer cells – cell-based, A549, JC-1 fluorescence, basal, 24 h, 100 nL, profiling panel (AID 1138).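 Note: A549 lung adenocarcinoma cells under basal conditions with no added stimulus; test concentration not given here.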 The settings on record: higher = more signal.
The test system of test [8] is Lefty1. As to the kind of experiment: Lefty1 protein binding to printed compounds – biochemical, small-molecule microarray, 635/667 nm fluorescence, primary screen (AID 1139). The settings on record: fluorescence 635/667, higher = more signal.
The test system of test [9] is wheat germ agglutinin (Triticum aestivum), Alexa647-labelled. The test can be described thus: Alexa647-WGA lectin binding to printed small molecules – biochemical, small-molecule microarray, 635/667 nm fluorescence, artefact control for SMM control-protein annotation, profiling panel (AID 1140).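 Note: score merges 667 nm feature emission with signal to noise over triplicate slides.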 To be noted: WGA-A647 binding, 635 nm fluorescence, higher = more signal.

Test [10] deals with Luciferin 4-monooxygenase (Photinus pyralis) (UniProt P08659). The test can be described thus: inhibition of purified Photinus pyralis luciferase – biochemical, luminescence, purified enzyme, 2006 set, primary screen (AID 1141).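 Note: cell-free assay with purified firefly luciferase at 100 ng per well in PBS; test concentration not given here.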 To be noted: purified firefly luciferase, SteadyGlo luminescence, 30 min; higher = more signal, called active from +8 up or from −8 down.
In test [11] the test system is Wnt5a (protein binding on small-molecule microarray). The test can be described thus: small molecules binding Wnt5a protein – biophysical, small-molecule microarray, 635/667 nm fluorescence, primary screen (AID 1142).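 Note: fluorescence read at 667 nm with signal to noise per printed feature.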 The settings on record: 635 nm fluorescence, higher = more signal.
A short description of test [12]: ATP-based viability of Huh7 replicon cells – cell-based, CellTiter-Glo luminescence, basal, 48 h, cytotoxicity control for HCV replication inhibitor project, primary screen (AID 1143).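 Note: Huh7 hepatoma cells carrying a hepatitis C replication reporter with no stimulus; test concentration not given here.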 The settings on record: higher = more signal, called active from +8 up or from −8 down.
A short description of test [13]: Pseudomonas biofilm growth suppression – PAO1 strain, BacTiter-Glo luminescence, LB-PBS, primary screen (AID 1144). The settings on record: P. aeruginosa PAO1 biofilm, 12 h, higher = more signal.
A short description of test [14]: basal CRE-LacZ reporter activity in PC12 – cell-based, unstimulated, primary screen (AID 1145). The settings on record: no forskolin, luminescence, 4.5 h, higher = more signal, called active from +8 up or from −8 down.
Test [15] in a line: forskolin-driven CRE-LacZ activity in PC12 – cell-based, CRE-LacZ reporter, forskolin-stimulated, primary screen (AID 1146).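 Note: PC12 cells with 6xCRE LacZ reporter stimulated by forskolin 10 µM; beta-galactosidase reporter signal reflecting CREB driven transcription.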 The settings on record: luminescence, 4.5 h, higher = more signal, called active from +8 up or from −8 down.
For test [16], the target named is Streptavidin (Streptomyces avidinii) (UniProt P22629). As to the kind of experiment: compounds binding control protein streptavidin – biophysical, small-molecule microarray, 635/667 nm fluorescence, artefact control for SMM compound annotation, primary screen (AID 1147).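 Note: signal reflects streptavidin binding to arrayed compounds as a control protein.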 The settings on record: higher = more signal.
The nature of test [17]: probe aInhba binding on compound microarray – biochemical, small-molecule microarray, 635/667 nm fluorescence, primary screen (AID 1148).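 Note: score merges 667nm spot fluorescence with signal-to-noise for antibody binding to printed compounds.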 To be noted: higher = more signal.
Test [18] concerns the target Torsin-1A (Homo sapiens) (UniProt O14656). As to the kind of experiment: TOR1A wild-type binding on microarray – cell lysate, small-molecule microarray, lysate, 635/667 nm, primary screen (AID 1149). To be noted: COS7 hTOR1A-WT lysate, 635 nm fluorescence, higher = more signal.
For test [19] the target is unchanged. As to the kind of experiment: torsin A mutant lysate binding on microarrays – cell lysate, small-molecule microarray, COS7 lysate, 635/667 nm fluorescence, primary screen (AID 1150).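 Note: score pools 667 nm emission and signal to noise measuring lysate protein binding.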 The settings on record: COS7 hTOR1A mutant lysate, 635 nm fluorescence, higher = more signal.
The test system of test [20] is Sonic hedgehog protein (Shh). As to the kind of experiment: Sonic hedgehog microarray binding compounds – biochemical, small-molecule microarray, 635/667 nm fluorescence, primary screen (AID 1151).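 Note: Shh protein binding to compounds spotted on small-molecule microarray slides; score combines spot fluorescence intensity with signal-to-noise across triplicate slides.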 The settings on record: 635 nm fluorescence, higher = more signal.

Values joined by “and” are separate entries in the source; they are usually repeats but may differ in a detail not shown here. Equal entries are not always repeated. Active and inactive are the calls of the source. Unless noted, the rule behind the calls is not given here.

Sequence of Fibroblast growth factor 2 (Homo sapiens) (P09038 whole entry, looked up): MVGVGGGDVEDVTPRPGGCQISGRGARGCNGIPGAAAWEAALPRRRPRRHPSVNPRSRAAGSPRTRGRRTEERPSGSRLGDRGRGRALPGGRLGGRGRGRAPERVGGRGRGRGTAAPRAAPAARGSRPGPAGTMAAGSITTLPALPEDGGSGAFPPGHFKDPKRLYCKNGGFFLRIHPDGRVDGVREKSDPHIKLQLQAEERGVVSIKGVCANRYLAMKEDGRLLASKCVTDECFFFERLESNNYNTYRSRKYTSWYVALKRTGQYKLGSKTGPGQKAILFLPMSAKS
Sequence of Follistatin (Homo sapiens) (P19883 whole entry, looked up): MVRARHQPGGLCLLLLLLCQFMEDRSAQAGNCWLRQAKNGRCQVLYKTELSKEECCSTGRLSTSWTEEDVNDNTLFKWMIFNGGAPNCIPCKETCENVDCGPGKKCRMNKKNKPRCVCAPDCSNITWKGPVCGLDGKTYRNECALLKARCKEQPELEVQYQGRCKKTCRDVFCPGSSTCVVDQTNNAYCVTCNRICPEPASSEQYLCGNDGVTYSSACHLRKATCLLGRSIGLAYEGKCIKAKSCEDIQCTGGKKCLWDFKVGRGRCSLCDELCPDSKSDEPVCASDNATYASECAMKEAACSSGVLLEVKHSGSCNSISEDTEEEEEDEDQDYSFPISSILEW
Sequence of Streptavidin (Streptomyces avidinii) (P22629 whole entry, looked up): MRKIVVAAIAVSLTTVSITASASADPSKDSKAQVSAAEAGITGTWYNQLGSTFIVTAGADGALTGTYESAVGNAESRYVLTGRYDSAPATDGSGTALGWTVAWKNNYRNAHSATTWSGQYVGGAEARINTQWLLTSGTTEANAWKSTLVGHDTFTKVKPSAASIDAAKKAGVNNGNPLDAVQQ
Sequence of Luciferin 4-monooxygenase (Photinus pyralis) (P08659 whole entry, looked up): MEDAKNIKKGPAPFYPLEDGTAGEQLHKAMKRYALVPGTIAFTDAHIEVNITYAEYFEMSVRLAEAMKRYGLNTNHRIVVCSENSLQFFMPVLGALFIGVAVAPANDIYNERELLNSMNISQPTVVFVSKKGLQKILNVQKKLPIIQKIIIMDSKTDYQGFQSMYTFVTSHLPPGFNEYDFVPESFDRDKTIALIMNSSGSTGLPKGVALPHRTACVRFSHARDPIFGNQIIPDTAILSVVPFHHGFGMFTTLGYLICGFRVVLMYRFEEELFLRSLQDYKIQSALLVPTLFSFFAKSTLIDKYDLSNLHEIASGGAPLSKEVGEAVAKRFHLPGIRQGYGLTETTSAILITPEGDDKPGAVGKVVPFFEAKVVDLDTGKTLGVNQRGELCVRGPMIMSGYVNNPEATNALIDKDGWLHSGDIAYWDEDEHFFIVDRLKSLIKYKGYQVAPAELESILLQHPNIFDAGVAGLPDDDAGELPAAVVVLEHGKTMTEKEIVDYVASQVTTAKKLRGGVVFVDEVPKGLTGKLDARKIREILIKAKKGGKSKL
Sequence of Focal adhesion kinase 1 (Homo sapiens) (Q05397 whole entry, looked up): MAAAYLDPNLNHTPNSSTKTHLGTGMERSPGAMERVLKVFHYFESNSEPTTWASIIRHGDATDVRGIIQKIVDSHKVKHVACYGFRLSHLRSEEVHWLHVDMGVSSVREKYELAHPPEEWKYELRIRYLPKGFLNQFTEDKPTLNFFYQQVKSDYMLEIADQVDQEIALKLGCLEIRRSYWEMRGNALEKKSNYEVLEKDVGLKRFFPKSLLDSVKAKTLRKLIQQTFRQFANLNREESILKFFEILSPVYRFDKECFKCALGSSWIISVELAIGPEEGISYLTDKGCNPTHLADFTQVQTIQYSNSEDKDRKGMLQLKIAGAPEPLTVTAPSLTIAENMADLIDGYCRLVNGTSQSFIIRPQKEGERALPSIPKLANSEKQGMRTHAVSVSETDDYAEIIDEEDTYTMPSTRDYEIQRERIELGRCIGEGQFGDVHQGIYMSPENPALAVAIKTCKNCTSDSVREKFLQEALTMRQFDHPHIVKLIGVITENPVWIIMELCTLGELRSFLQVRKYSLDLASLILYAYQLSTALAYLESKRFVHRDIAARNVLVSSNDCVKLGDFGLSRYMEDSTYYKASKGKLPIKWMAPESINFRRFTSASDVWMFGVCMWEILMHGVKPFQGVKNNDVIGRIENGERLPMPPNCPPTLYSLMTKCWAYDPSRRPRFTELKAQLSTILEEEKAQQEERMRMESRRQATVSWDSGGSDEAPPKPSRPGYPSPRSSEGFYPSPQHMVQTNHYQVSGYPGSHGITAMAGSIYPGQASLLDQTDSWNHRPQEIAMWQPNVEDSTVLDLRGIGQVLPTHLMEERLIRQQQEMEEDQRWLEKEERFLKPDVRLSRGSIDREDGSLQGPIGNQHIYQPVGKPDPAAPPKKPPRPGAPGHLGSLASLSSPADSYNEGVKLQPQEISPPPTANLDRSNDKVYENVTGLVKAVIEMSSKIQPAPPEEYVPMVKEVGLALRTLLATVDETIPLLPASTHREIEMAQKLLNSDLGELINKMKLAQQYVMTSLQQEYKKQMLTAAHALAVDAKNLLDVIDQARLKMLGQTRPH
Sequence of Torsin-1A (Homo sapiens) (O14656 whole entry, looked up): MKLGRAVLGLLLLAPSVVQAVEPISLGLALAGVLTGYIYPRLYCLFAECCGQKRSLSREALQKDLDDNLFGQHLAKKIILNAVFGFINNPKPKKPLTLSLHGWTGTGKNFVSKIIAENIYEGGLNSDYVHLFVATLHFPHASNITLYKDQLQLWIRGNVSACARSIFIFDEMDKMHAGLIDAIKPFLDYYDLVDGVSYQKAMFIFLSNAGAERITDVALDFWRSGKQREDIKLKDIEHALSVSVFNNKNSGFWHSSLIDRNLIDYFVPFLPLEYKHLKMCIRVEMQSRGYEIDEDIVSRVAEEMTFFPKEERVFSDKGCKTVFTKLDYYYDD

As to `CC(C)CCN1CCc2nc(-c3ccccc3)c3c(c2C1)CO[C@@H](C)C3`, the composite z-score stood at 0.554 in test [1]; 0.669 in test [2]; 0.304 in [3]; 0.436 in test [4]; 0.785 in test [5]; 0.528 in test [6]. Also, the composite z-score in test [8] turned out to be 0.631; in test [9], 0.931; in test [11], 0.0842; in [16], 0.375; in test [17], 0.0173; in [18], 0.509. Besides, the composite z-score is 0.471 in test [19] and 0.827 in test [20]. The z-score is 1.19 in test [7]; -1.17 (inactive) in test [10]; 0.267 (inactive) in test [12]; 0.268 (inactive) in [13]; 4.64 (inactive) in [14]; -0.44 (inactive) in [15].
`C=C[C@H](OC)[C@@H](O)c1ccc(OCCO)cc1`: the composite z-score in [1] is -1.34 and 2.11; in [2] it was -1.73 and -0.721; in [3], -0.86 and 0.0202; in [4], -2.46 and -1.57; in test [5], -1.51 and -0.835; in [6] it was -1.92 and -0.492. In addition, the composite z-score in [8] is -2.17 and -1.55; in test [9], -2.15 and -0.827; in [11] it was -0.181 and -0.509; in test [16], -1.59 and -1.75; in test [17] it was -0.258 and -0.244; in [18], -1.15 and -1.11. Moreover, the composite z-score was -0.812 and -1.99 in [19]; -0.459 and -0.143 in test [20]. Besides, the z-score was -0.669 and 0.692 in [7]; -0.117 (inactive) and -1.75 (inactive) in [10]; -0.238 (inactive) and 0.881 (inactive) in test [12]; -0.354 (inactive) and -1.35 (inactive) in test [13]; 0.833 (inactive) and -0.0533 (inactive) in [14]; 0.2 (inactive) and -1.46 (inactive) in test [15].
For `O=C1NC(=O)C2C1C=CC(C(O)c1ccc([N+](=O)[O-])cc1)N2Nc1ccc(Cl)cc1Cl` (stereo not given), the composite z-score was 0.396 and 0.455 in [1]; 1.14 and 1.18 in [2]; 0.649 and 0.342 in [3]; 0.969 and 0.703 in test [4]; 0.816 and 0.774 in test [5]; 0.202 and -0.279 in [6]. The composite z-score in [8] is -0.427 and -0.899; in test [9] it was 0.751 and 1.39; in test [11], 0.283 and 0.0563; in test [16] it was 0.404 and 0.519; in test [17], 0.0301 and 0.175; in [18] it was 0.339 and 1.2. Besides, the composite z-score is 0.703 and 1.22 in test [19]; -0.274 and -0.13 in test [20]. Besides, the z-score is 0.824 and -0.201 in test [7]; -1.81 (inactive) and -2.34 (inactive) in [10]; -0.311 (inactive) and -0.861 (inactive) in test [12]; -1.48 (inactive) and -2.27 (inactive) in test [13]; 0.812 (inactive) and 0.443 (inactive) in [14]; 0.479 (inactive) and -0.492 (inactive) in test [15].
With `C=CCN(Cc1ccccc1)C(=O)C1N(CCCCCCO)C(=O)C2C(C(=O)O)C3C=CC21O3` (stereo not given), the composite z-score in [1] was 0.193 and -0.664; in test [2], -0.363 and -0.297; in [3] it was 0.0147 and -0.339; in [4] it was -0.923 and -1.99; in [5], -1.42 and -1.07; in test [6], -1.88 and -2.94. The composite z-score in [8] was -1.84 and -1.78; in test [9], -0.834 and -0.785; in [11] it was -1.02 and -1.77; in [16], -1.02 and -1.77; in [17], -0.159 and -0.21; in test [18], -3.02 and -4.56. Also, the composite z-score in test [19] is -2.45 and 0.914; in [20], -1.62 and -1.85. Further, the z-score is -0.38 and 0.344 in test [7]; 1.01 (inactive) and 1.33 (inactive) in [10]; -0.118 (inactive) and 0.533 (inactive) in test [12]; -0.12 (inactive) and -1.45 (inactive) in [13]; -1.31 (inactive) and -1.44 (inactive) in test [14]; -0.665 (inactive) and -0.279 (inactive) in test [15].

Values taken from PubChem BioAssay.
